# Measured values as given in PubChem BioAssay (NCATS).
# A number with no mark means an inactive call. Inconclusive results are not listed. Active and inactive are the calls of the source. Unless noted, calls follow the shape of the dose curve; as a rule, active = well fitted curve in the direction sought with a large enough effect; inconclusive = small, poorly fitted or top-dose-only effect, or another doubt; inactive = no such curve, though single readings can be large; an effect the other way counts as inactive or inconclusive.
# Experiments:
# [1] = target: Lysosomal acid glucosylceramidase (Homo sapiens) (UniProt P04062); assay: Glucocerebrosidase-p2 (AID 348; in the data active = potency below about 10 µM; also: potency is read from the fitted curve at half-maximal effect); settings: purified GBA, blue fluorogenic substrate, 40 min
# Lysosomal acid glucosylceramidase (Homo sapiens), sequence (P04062 whole entry, looked up): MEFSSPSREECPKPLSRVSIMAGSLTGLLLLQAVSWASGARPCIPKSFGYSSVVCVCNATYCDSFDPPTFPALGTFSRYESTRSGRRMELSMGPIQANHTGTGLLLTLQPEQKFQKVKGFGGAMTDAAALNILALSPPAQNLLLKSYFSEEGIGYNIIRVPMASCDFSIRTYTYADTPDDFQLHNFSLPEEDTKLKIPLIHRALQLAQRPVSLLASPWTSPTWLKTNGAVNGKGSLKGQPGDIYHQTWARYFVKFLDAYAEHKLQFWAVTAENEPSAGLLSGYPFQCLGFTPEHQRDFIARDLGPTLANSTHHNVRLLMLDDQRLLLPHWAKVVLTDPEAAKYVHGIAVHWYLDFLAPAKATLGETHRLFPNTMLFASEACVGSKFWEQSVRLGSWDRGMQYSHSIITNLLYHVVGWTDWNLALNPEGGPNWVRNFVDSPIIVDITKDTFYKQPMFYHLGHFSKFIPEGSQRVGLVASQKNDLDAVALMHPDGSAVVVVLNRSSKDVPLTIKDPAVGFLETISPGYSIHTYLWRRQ
# Summary of the method: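 Normal human glucocerebrosidase (0.2 nM) with blue fluorogenic substrate (80 uM final) in citrate/phosphate pH 5.9 with 10mM sodium taurocholate, 0.01% tween-20; 40 min RT, NaOH/glycine stop; fluorescence Ex 365/Em 440; AC50 from a titration from 0.6 nM upwards.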
# [2] = AP1 Signaling Pathway (AID 357; active = well fitted curve in either direction with a large enough effect, not every such curve was filed as active;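 also: ME-180 reporter cells stimulated with EGF at its EC50 level; % is scaled to controls: 0 for no effect and ±100 for the full control effect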); settings: ME-180 AP-1-bla reporter, EGF-induced, beta-lactamase ratio, 5 h; at 7.69 µM (top of the series) unless noted
# Summary of the method: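 Titration-series screen for positive or negative modulators of EC50 EGF-induced signaling in ME-180 cells carrying an AP-1-driven beta-lactamase reporter. After 5 hours at 37 degrees Celsius, CCF4 460nm/530nm emission ratio gave %Activity; AC50 values derived.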
# [3] = NFAT Signaling Pathway (AID 444; active = well fitted curve in either direction with a large enough effect, not every such curve was filed as active;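 also: carbachol stimulus at about its EC50 of 1 µM final; % is scaled to controls: 0 for no effect and ±100 for the full control effect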); settings: Jurkat NFAT-bla M1, carbachol, beta-lactamase ratio, 5 h; at 7.69 µM (top of the series) unless noted
# Summary of the method: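 Jurkat cells with NFAT-driven β-lactamase reporter and co-expressed M1 receptor, stimulated with carbachol (final 1 uM, ~EC50), compound titration, 5 h at 37 °C. CCF4 loaded 1 h at RT; 460/530 nm ratio gave %activity and AC50.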
# [4] = Stat Signaling Pathway (AID 446; active = well fitted curve in either direction with a large enough effect, not every such curve was filed as active;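 also: ME-180 cervical cancer cells given 40 pM IL-6 alongside compound; SIE-controlled beta-lactamase reporter measured as 460/530 nm FRET emission ratio; % is scaled to controls: 0 for no effect and ±100 for the full control effect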); settings: ME-180 SIE beta-lactamase reporter, IL-6 stimulated, 5 h; at 7.69 µM (top of the series) unless noted
# Summary of the method: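 FRET read-out (405 nm excitation, 460/530 nm emission) of a beta-lactamase reporter under a STAT-inducible element in ME-180 cervical carcinoma cells. Cells with compound receive 40 pM IL-6 for 5 h. Values are normalised to AC90 stimulation and AC90 JAK-inhibitor controls.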
# [5] = target: Glucocorticoid receptor (Homo sapiens) (UniProt P04150); assay: GR-GFP Redistribution (AID 450;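 active = compounds whose dose series gives a full or clear partial fitted curve of increased nuclear translocation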; also: potency is read from the fitted curve at half-maximal effect); settings: U2OS GR-GFP nuclear translocation, laser cytometry, 2 h
# Glucocorticoid receptor (Homo sapiens), sequence (P04150 whole entry, looked up, the tested form may be a part): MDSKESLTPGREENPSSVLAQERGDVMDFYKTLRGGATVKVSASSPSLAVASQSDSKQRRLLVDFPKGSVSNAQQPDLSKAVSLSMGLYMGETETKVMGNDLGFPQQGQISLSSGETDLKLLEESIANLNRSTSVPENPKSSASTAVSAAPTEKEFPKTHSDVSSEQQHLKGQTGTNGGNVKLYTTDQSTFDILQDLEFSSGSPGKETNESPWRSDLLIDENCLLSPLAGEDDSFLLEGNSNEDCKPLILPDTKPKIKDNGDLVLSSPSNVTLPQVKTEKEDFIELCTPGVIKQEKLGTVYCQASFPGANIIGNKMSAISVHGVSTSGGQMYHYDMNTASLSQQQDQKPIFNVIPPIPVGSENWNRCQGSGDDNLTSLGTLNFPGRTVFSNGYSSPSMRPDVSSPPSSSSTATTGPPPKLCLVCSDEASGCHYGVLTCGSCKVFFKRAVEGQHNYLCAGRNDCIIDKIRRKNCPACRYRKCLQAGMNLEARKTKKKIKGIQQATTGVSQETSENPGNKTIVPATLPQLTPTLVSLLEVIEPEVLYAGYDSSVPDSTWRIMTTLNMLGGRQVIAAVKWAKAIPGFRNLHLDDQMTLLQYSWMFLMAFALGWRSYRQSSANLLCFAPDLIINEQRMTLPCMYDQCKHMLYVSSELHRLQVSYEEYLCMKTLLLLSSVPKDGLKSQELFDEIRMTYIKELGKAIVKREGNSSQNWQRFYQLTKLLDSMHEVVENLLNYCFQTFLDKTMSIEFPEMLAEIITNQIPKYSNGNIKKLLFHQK
# [6] = target: Glucocorticoid receptor (Homo sapiens) (UniProt P04150); assay: GR-EFC Redistribution (AID 451; calls by dose curve; also: potency is read from the fitted curve at half-maximal effect); settings: CHO-K1 GR-EFC translocation, beta-gal luminescence, 2 h
# Summary of the method: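 CHO-K1 cells expressing nuclear EA and GR-ED fragments of b-gal; compounds titrated up to 46 uM final, 2 h at 37 C. GR nuclear translocation read as complemented b-gal luminescence after 1 h RT detection.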
# [7] = target: Mitogen-activated protein kinase 10 (Mus musculus) (UniProt Q61831); assay: JNK3 AlphaScreen Assay (AID 530; active = well fitted curve in either direction with a large enough effect, not every such curve was filed as active;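 also: kinase came from lysate of stimulated human HepG2 cells; signal reports phosphorylation of biotinylated GST-cJun 1-79 at Ser73 with 10 µM ATP; % is scaled to controls: 0 for no effect and ±100 for the full control effect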); settings: JNK3 lysate, c-Jun phosphorylation; series mostly up to 57.1 µM
# Summary of the method: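 Activity was read by AlphaScreen after JNK3-containing HepG2 lysate (cytokine pre-activated) phosphorylated biotinylated GST-cJun with 10 uM ATP at room temperature. Phospho-Ser73 cJun antibody with Protein-A acceptor beads provided detection.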
# [8] = target: Dual specificity protein kinase CLK4 (Homo sapiens) (UniProt Q9HAZ1); assay: qHTS Assay for Inhibitors of CDC-like Kinase 4 (ADP-Glo Assay) (AID 1771); settings: recombinant CLK4, ADP-Glo luminescence; series mostly up to 80 µM; also: nearly all actives have a fitted effect of over 70% in size; also: potency is read from the fitted curve at half-maximal effect
# Dual specificity protein kinase CLK4 (Homo sapiens), sequence (Q9HAZ1 whole entry, looked up): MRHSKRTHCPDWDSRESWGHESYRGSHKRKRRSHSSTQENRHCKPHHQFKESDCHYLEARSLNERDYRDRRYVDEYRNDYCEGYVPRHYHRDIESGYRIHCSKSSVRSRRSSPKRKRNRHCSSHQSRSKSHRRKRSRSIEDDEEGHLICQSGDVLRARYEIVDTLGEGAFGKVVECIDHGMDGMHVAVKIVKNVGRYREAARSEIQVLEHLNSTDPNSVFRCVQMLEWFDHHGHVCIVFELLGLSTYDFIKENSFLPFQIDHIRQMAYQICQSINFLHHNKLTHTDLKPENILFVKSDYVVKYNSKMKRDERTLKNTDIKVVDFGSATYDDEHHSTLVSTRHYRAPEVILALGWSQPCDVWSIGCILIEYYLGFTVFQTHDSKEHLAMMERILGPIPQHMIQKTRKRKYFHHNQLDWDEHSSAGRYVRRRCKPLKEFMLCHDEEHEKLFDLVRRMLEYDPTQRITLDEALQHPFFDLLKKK
# Summary of the method: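 ADP production was read by ADP-Glo luminescence after residual ATP depletion, following 1 h room-temperature reaction of 25 nM Clk4, 1 uM ATP and 100 uM RS peptide with MgCl2, EGTA, DTT and Triton X-100.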
# [9] = target: Dual specificity protein kinase CLK4 (Homo sapiens) (UniProt Q9HAZ1); assay: qHTS Assay for Inhibitors of CDC-like Kinase 4 (ADP-FP Assay) (AID 1795); settings: Transcreener ADP fluorescence polarization; series mostly up to 50 µM; also: % is scaled to controls: 0 for no effect and ±100 for the full control effect; nearly all actives have a fitted effect of over 60% in size
# Summary of the method: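 Recombinant human Clk4 (6.25 nM) phosphorylated RS repeat peptide (100 uM) with 1 uM ATP in Tris pH 7.5/MgCl2/EGTA/DTT/Triton buffer for one hour. ADP was quantified by Transcreener competitive fluorescence polarization against an ADP calibration curve.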
# [10] = Primary qHTS for small molecule stabilizers of the endoplasmic reticulum resident proteome: Secreted ER Calcium Modulated Protein (SERCaMP) assay (AID 1508630); settings: SH-SY5Y GLuc-SERCaMP (Gaussia luciferase released on ER calcium loss) secretion, thapsigargin, luminescence; series mostly up to 38.4 µM; also: % is scaled to controls: 0 for no effect and ±100 for the full control effect
# Summary of the method: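 The SH-SY5Y reporter protocol was run at 3 concentrations up to 38.3 uM (primary) or 11 concentrations (follow-up): 16 h compound, 100 nM thapsigargin for 4 h, then extracellular luciferase luminescence.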
# [11] = target: Cytochrome P450 1A2 (Homo sapiens) (UniProt P05177); assay: p450-cyp1a2 (AID 410; calls by dose curve; also: potency is read from the fitted curve at half-maximal effect); settings: recombinant CYP1A2, luciferin-ME demethylation, luminescence; series mostly up to 57 µM
# Cytochrome P450 1A2 (Homo sapiens), sequence (P05177 whole entry, looked up): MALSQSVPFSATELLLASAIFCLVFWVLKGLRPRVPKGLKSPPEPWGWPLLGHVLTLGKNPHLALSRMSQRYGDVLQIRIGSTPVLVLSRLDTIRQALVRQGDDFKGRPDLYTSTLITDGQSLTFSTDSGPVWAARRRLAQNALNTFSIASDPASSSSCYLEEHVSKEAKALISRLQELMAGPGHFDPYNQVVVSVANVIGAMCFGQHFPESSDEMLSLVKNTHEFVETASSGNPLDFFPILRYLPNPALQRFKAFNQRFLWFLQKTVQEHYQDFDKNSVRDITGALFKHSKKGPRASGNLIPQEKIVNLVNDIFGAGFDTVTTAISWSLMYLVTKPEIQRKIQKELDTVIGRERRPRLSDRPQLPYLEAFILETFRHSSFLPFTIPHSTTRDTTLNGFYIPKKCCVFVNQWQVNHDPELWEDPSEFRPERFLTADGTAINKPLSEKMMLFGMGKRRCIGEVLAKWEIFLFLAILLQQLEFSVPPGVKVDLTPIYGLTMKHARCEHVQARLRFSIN
# Summary of the method: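 Luminescent demethylation readout: Luciferin-ME (100uM, equal to Km) turned over by 20nM CYP1A2 for 60 min at room temperature after NADPH regeneration addition, following 10 min compound preincubation. Normalization used 57 uM furafylline as full inhibition.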
# [12] = target: Cytochrome P450 2C9 (Homo sapiens) (UniProt P11712); assay: qHTS Assay for Inhibitors and Substrates of Cytochrome P450 2C9 (AID 883); settings: recombinant CYP2C9, luciferin-H luminescence, 60 min; series mostly up to 57.1 µM; also: nearly all actives have a fitted effect of over 60% in size; also: potency is read from the fitted curve at half-maximal effect
# Summary of the method: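 Human CYP2C9 (10nM) with Luciferin-H at 100uM (its KM) in 25mM KPO4; compound preincubated 10 min at 37C, then NADPH regeneration for 60 min at 37C. Luciferin read by luminescence after detection reagent; normalized to 57uM sulphaphenazole as full inhibition.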
# [13] = target: Cytochrome P450 3A4 (Homo sapiens) (UniProt P08684); assay: qHTS Assay for Activators of Cytochrome P450 3A4 (AID 885); settings: recombinant CYP3A4, Luciferin-PPXE luminescence, 60 min; series mostly up to 57.1 µM; also: nearly all actives have a fitted effect of over 65% in size; also: potency is read from the fitted curve at half-maximal effect
# Cytochrome P450 3A4 (Homo sapiens), sequence (P08684 whole entry, looked up): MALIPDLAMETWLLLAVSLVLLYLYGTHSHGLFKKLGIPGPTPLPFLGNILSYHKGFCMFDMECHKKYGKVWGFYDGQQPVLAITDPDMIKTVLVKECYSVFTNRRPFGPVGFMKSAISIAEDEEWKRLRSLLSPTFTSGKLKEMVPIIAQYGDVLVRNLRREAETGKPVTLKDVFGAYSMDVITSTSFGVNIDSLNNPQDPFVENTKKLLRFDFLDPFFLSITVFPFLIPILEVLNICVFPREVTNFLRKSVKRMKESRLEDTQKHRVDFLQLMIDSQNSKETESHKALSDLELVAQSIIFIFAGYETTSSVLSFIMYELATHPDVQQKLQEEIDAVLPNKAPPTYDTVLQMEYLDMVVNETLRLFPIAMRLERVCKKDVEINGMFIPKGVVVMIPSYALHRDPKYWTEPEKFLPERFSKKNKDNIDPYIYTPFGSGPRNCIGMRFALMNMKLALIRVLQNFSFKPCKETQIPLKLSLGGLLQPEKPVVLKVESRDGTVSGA
# Summary of the method: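 Luminescent readout of luciferin formed from 25 uM Luciferin-PPXE (KM level) by 20 nM CYP3A4 in 200 mM KPO4, with 60 min NADPH-driven reaction at room temperature after 10 min compound exposure. Ketoconazole (57 uM) defined 100% inhibition.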
# [14] = target: Cytochrome P450 2C19 (Homo sapiens) (UniProt P33261); assay: qHTS Assay for Inhibitors and Substrates of Cytochrome P450 2C19 (AID 899); settings: recombinant CYP2C19, luciferin-H EGE luminescence; series mostly up to 57.1 µM; also: potency is read from the fitted curve at half-maximal effect; nearly all actives have a fitted effect of over 60% in size
# Cytochrome P450 2C19 (Homo sapiens), sequence (P33261 whole entry, looked up): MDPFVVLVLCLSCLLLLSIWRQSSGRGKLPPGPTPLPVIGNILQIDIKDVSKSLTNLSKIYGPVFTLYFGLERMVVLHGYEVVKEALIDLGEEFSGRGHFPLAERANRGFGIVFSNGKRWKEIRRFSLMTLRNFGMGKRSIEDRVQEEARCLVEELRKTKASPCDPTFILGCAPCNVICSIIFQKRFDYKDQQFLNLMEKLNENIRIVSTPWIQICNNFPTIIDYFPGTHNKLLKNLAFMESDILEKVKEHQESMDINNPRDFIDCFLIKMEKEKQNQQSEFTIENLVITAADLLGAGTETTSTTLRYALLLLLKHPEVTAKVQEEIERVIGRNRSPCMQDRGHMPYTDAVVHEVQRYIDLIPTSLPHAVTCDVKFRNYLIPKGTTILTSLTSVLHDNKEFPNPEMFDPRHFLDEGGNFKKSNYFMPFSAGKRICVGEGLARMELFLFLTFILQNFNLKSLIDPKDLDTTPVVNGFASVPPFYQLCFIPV
# Summary of the method: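 5 nM human CYP2C19 with 10uM Luciferin-H EGE (at KM) in 50mM KPO4, compound preincubated 10 min at 37C, then NADPH regeneration for 60 min at 37C. Luciferin read by luminescence after detection reagent; normalized to 57uM ketoconazole as full inhibition.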
# [15] = target: Ubiquitin carboxyl-terminal hydrolase 1 (Homo sapiens) (UniProt O94782); assay: Inhibitors of USP1/UAF1: Pilot qHTS (AID 504865); settings: purified USP1/UAF1, Ub-rhodamine cleavage fluorescence; series mostly up to 54.9 µM;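 also: rhodamine fluorescence freed from ubiquitin-rhodamine substrate followed over time; top concentration of the series differs between compounds; % is scaled to controls: 0 for no effect and ±100 for the full control effect; nearly all actives have a fitted effect of over 35% in size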
# Ubiquitin carboxyl-terminal hydrolase 1 (Homo sapiens), sequence (O94782 whole entry, looked up): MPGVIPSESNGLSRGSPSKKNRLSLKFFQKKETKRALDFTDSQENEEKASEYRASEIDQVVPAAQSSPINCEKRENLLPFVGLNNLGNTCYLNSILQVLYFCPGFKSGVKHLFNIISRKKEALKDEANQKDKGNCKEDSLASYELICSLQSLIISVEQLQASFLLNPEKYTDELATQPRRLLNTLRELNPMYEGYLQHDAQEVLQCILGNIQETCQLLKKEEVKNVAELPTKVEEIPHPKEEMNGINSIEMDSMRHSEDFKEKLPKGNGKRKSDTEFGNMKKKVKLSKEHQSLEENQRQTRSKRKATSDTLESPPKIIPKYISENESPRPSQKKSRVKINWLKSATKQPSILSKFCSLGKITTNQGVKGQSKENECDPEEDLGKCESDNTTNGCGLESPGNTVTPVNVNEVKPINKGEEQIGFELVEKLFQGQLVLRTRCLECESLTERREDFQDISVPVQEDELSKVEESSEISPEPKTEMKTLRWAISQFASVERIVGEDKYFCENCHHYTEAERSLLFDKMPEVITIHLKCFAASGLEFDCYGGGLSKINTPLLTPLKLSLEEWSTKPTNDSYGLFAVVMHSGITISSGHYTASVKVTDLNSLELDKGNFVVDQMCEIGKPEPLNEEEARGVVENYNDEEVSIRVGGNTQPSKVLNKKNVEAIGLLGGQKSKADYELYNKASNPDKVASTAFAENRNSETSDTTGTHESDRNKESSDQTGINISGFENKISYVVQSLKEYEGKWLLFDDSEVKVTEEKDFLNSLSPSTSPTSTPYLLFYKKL
# Summary of the method: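 USP1/UAF1 complex (1nM) preincubated with compound 15 min at room temperature, then Ub-Rho substrate (150nM final) added. Fluorescence read kinetically at 480/540 nm, 6 reads every 60 seconds. Buffer: 50mM HEPES pH 7.8, 0.5mM EDTA, 0.1 mg/ml BSA, 1mM TCEP, 0.01% Tween-20.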
# [16] = target: 3',5'-cyclic-AMP phosphodiesterase 4B (Homo sapiens) (UniProt Q07343); assay: qHTS Assay for Inhibitors of PDE-IV (AID 607; active = well fitted activation curve with a large enough effect in the main read-out, with a control signal flat, not every such curve was filed as active; also: % of control where 0% means no effect); settings: HEK293 ACTOne CNG channel cells, membrane potential fluorescence; series mostly up to 22.9 µM
# 3',5'-cyclic-AMP phosphodiesterase 4B (Homo sapiens), sequence (Q07343 whole entry, looked up): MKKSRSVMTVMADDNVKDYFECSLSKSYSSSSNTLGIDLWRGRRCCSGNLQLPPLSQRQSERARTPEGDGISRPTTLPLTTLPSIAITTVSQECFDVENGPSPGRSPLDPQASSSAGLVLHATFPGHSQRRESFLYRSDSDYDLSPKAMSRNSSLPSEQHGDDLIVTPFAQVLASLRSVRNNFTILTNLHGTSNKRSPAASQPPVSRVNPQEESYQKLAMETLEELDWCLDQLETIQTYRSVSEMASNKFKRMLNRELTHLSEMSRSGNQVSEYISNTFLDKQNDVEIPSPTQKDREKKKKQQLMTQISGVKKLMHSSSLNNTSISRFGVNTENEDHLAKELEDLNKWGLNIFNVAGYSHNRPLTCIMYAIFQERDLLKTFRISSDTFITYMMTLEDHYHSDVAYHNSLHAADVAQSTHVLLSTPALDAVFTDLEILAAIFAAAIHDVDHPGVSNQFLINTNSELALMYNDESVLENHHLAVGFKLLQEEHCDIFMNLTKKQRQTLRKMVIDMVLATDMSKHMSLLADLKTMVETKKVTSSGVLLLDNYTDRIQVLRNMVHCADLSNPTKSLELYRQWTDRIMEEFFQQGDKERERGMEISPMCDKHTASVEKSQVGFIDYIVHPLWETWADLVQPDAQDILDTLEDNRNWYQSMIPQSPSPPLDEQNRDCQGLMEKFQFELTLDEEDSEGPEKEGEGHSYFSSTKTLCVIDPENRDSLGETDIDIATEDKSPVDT
# Summary of the method: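 Cell-based read-out of cAMP via a modified cyclic nucleotide-gated channel and membrane potential dye (535/590 nm) in HEK293 cells expressing PDE4 endogenously. Compounds tested up to 22.9 uM final; 100 uM RO 20-1724 reference.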
# [17] = target: Cytochrome P450 3A4 (Homo sapiens) (UniProt P08684); assay: qHTS Assay for Inhibitors and Substrates of Cytochrome P450 3A4 (AID 884); settings: recombinant CYP3A4, Luciferin-PPXE luminescence; series mostly up to 57.1 µM; also: nearly all actives have a fitted effect of over 50% in size; also: potency is read from the fitted curve at half-maximal effect
# Summary of the method: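 Luminescent readout of luciferin produced by CYP3A4 (20 nM) dealkylation of Luciferin-PPXE, 25 uM (its KM). NADPH-driven reaction ran 60 min at RT after 10 min compound preincubation; data scaled to 57 uM ketoconazole as 100% inhibition.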
# [18] = qHTS Assay for Identification of Small Molecule Agonists for Hypoxia Response Element Signaling Pathway (AID 914; active = well fitted activation curve with a large enough effect in the signal ratio, with a control signal flat, not every such curve was filed as active; the % refers to the signal ratio; also: % of control where 0% means no effect); settings: ME-180 (cervical carcinoma) HRE-bla reporter, beta-lactamase ratio, CoCl2, 17 h; activation: stronger effect = higher value
# Summary of the method: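 Positive modulation of EC50 CoCl2-induced hypoxia response element signaling is measured in ME-180 cells with a beta-lactamase reporter. Compounds are titrated, incubation runs 17 hours, and %Activity derives from the blue/green ratio.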
# [19] = target: Dual specificity protein kinase CLK4 (Homo sapiens) (UniProt Q9HAZ1); assay: qHTS Assay for Inhibitors of CDC-like Kinase 4 (Kinase-Glo Assay) (AID 1770); settings: recombinant Clk4, Kinase-Glo ATP depletion luminescence; series mostly up to 66.7 µM; also: potency is read from the fitted curve at half-maximal effect; nearly all actives have a fitted effect of over 65% in size
# Summary of the method: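 Recombinant human Clk4 (25 nM) phosphorylated RS repeat peptide (100 uM) with 1 uM ATP in Tris pH 7.5/MgCl2/EGTA/DTT/Triton buffer for 4.5 h at room temperature. Residual ATP was quantified by Kinase-Glo luciferase luminescence.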
Compound,Potency [1],"activity change, negative = inhibition [2] [%]","activity change, negative = inhibition [3] [%]","activity, negative = inhibition [4] [%]",Potency [5] [µM],Potency [6] [µM],Potency [7],Potency [8],Potency [9],outcome [10],Potency [11],Potency [12],Potency [13],Potency [14],Potency [15],Potency [16],Potency [17],"activity change, negative = inhibition [12]",activation [18] [%],Potency [19]
O=c1c(-c2ccc(F)cc2)nc2cncnc2n1Cc1ccccc1,> 11.4 µM,-5.88,-16.1,9.13,> 9.22,> 46,inactive,inactive,inactive,inactive,,,,,,,,,,
O=c1c(-c2cccc(F)c2)nc2cncnc2n1Cc1ccccc1Cl,> 11.4 µM,-4.26,-7.87,4.32,> 9.22,> 46,inactive,inactive,inactive,inactive,3.98 µM (active),7.94 µM (active),inactive,794 nM (active),inactive,,,,,
COc1cccc(-c2nccc(NCc3cnc(C)cn3)n2)c1,> 11.4 µM,2.41,-1.09,13.7,> 46,> 46,inactive,28.2 µM (active),inactive,inactive,0.501 µM (active),,inactive,,inactive,inactive,6.31 µM (active),,,
CN(C)c1ncc2nc(-c3cccs3)c(=O)n(C)c2n1,> 11.4 µM,1.79,-2.27,,> 9.22,> 46,,inactive,inactive,inactive,,,inactive,,inactive,inactive,,,,
O=c1c(CCc2ccccc2)nc2cnc(N3CCOCC3)nc2n1C1CC1,> 11.4 µM,-19.2,4.06,3.71,,> 46,inactive,inactive,inactive,inactive,,,,,inactive,,,,,
Cc1cnc(CNc2cc(-c3ccccc3C(F)(F)F)ncn2)cn1,> 11.4 µM,3.5,10.7,8.02,> 46,> 46,inactive,inactive,inactive,inactive,25.1 µM (active),,6.31 µM (active),,inactive,inactive,inactive,49.4% [at 2.29 µM],4.59,
CN(C)c1ccc(-c2nc(-n3ccnc3)c3ccccc3n2)cc1,8.28 µM (active),,,-23.3,> 46,> 46,inactive,,,inactive,0.316 µM (active),,inactive,2510 nM (active),,inactive,0.631 µM (active),,,7.94 µM (active)
